Results filed as inconclusive are left out. Entries that show only a call come without a potency. Calls of active or inactive are those of the source. The call rests on the fitted dose curve.
Assay: Cytotoxicity counterscreen for inhibitors of SARS-CoV-2 cell entry (AID 1645845); further: nearly all actives have a fitted effect of over 50% in size
Details: cell viability (SARS-CoV-2 entry assay cells); series mostly up to 57.1 µM
From the text: Assay Provider: Wei Zheng, Ph.D.
National Center for Advancing Translational Sciences, National Institute of Health, Rockville, MD.
SARS-CoV-2 spike protein, within the viral envelope, mediates viral attachment and infection of host cells. The SARS-CoV-2 spike protein specifically binds to the host receptor ACE2 (Angiotensin-converting enzyme 2). This interaction promotes endocytosis of the viral particle, additional events lead to viral-host cell membrane fusion and release of the viral contents, allowing viral replication.
While SARS-CoV-2 requires BSL-3 facilities for live virus work, pseudo-typed partices (PP) that incorporate SARS-CoV-2 spike proteins without replication elements could facilitate studies on viral entry mechanisms in a BSL-2 setting. This PP cell entry assay could also enable screening of small molecule compound libraries in BSL-2 setting to identify inhibitors of SARS-CoV-2 cell entry. To eliminate false positive compounds, ATP content cytotoxicity assay was screened in the same cell line.
SEQUENCE No. (e.g., 1, 2, 3, etc.); […] (e.g., Cells, Incubation, Reagent, etc.); VALUE and DESCRIPTION.
1. Cells. Seed 1500 HEK293-ACE2 cells (Expi293F with stable expression of human ACE2) in 2 uL/well media (DMEM, 10% FBS, 1x L-glutamine, 1x Pen/Strep, 1 ug/ml puromycin) in white 1536-well assay plates (Greiner #782073).
2. Incubation. Incubate at 37 C with 5% CO2 overnight (~16 h).
3. Compounds. Dispense 23 nL/well compounds in DMSO via pin transfer.
4. Incubation. Incubate for 1 h at 37C 5% CO2.
5. Reagent. Dispense 2 uL/well of media (DMEM, 10% FBS, 1x L-glutamine, 1x Pen/Strep, 1 ug/ml puromycin).
6. Incubation. Incubate at for 48h at 37C 5% CO2
7. Reagent. Dispense 4 uL/well of ATPLite 1step luminescence assay reagent (PerkinElmer #6016739).
8. Incubation. Incubate for 15 min at room temperature.
9. Detection. Read luminescence signal (Viewlux plate reader, PerkinElmer). Data was normalized with wells containing cells as 100%, and wells without cells (media only control) as 0%.
Potency means the concentration at half of the fitted maximal effect.

SMILES	Potency	activity change, negative = cytotoxicity
[2H]C([2H])([2H])C(CCC[C@@H](C)[C@H]1CC[C@H]2/C(=C/C=C3\C[C@@H](O)C[C@H](O)C3=C)CCC[C@]12C)C([2H])([2H])[2H]	inactive	–
C=C1c2c(Cl)ccc(O)c2C(O)=C2C(=O)[C@@]3(O)C(O)=C(C(N)=O)C(=O)[C@@H](N(C)C)[C@@H]3[C@@H](O)[C@H]12	inactive	–
CCN(CC)C(=O)[C@]1(c2ccccc2)C[C@H]1CN	inactive	–
CC1=NN(c2ccc(C(=O)O)cc2)C(=O)/C1=C/c1ccc(-c2cc(C)c(C)cc2[N+](=O)[O-])o1	inactive	–
CN1C(=O)N[C@@H](Cc2c[nH]c3c(Cl)cccc23)C1=O	inactive	–
CN(CCCCCCN(C)C(=O)Oc1ccc[n+](C)c1)C(=O)Oc1ccc[n+](C)c1	inactive	–
O=C(O)CC(C(=O)O)n1c(O)c(C2=c3cc(Br)ccc3=NC2=O)sc1=S (stereo not given)	inactive	–
CC1CC2C3CCC4=CC(=O)C=CC4(C)C3(F)C(O)CC2(C)C1(O)C(=O)COC(=O)c1cccc(S(=O)(=O)O)c1 (stereo not given)	inactive	–
NC[C@H]1O[C@H](O[C@H]2[C@H](O)[C@@H](O[C@H]3O[C@H](CO)[C@@H](O)[C@H](N)[C@H]3O)[C@H](N)C[C@@H]2N)[C@H](N)C[C@@H]1O	inactive	–
NS(=O)(=O)NCCNc1nonc1C(=Nc1ccc(F)c(Br)c1)NO	inactive	–
C[N+]1(C)[C@@H]2CC(OC(=O)C(O)(c3cccs3)c3cccs3)C[C@H]1[C@H]1O[C@@H]12 (stereo not given in full)	inactive	–
O=C(O)C1=CCCN(CCOC(c2ccc(C(F)(F)F)cc2)c2ccc(C(F)(F)F)cc2)C1	inactive	–
COc1ccc(-c2cc(C(O)C3CCCCN3)c3ccccc3n2)cc1 (stereo not given)	14.1 µM (active)	–
C[C@H]1[C@H](O)[C@@H](C)/C=C/C=C/CC/C=C/C=C/C=C/C=C/[C@H](O[C@@H]2O[C@H](C)[C@@H](O)[C@H](N)[C@@H]2O)C[C@@H]2O[C@](O)(C[C@@H](O)[C@H](O)CC[C@@H](O)C[C@@H](O)C[C@@H](O)CC(=O)O[C@H]1C)C[C@H](O)[C@H]2C(=O)O	inactive	–
CCN1CCCC1CNC(=O)c1cc(S(=O)(=O)CC)ccc1OC (stereo not given)	inactive	–
CCCCCCCCCCCCOC(=O)CS(=O)(=O)O	inactive	–
CONC(=O)Nc1ccc(-c2sc3c(c2CN(C)C)c(=O)n(-c2ccc(OC)nn2)c(=O)n3Cc2c(F)cccc2F)cc1	inactive	–
Cc1nc(NC(=O)N2CCC[C@H]2C(N)=O)sc1-c1ccnc(C(C)(C)C(F)(F)F)c1	inactive	–
CCS(=O)(=O)N1CCN(c2ccc(Nc3ncc(C(N)=O)c(NC4CC4)n3)cc2)CC1	25.1 µM (active)	–
C[C@H](NC(=O)CCC(F)(F)F)C(=O)N[C@@H]1C(=O)N(CCO)c2ncccc2-c2ccccc21	inactive	–

SMILES	Potency	activity change, negative = cytotoxicity
OCC=Cc1ccccc1	inactive	–
CC(OC(=O)NCC1(CC(=O)O)CCCCC1)OC(=O)C(C)C (stereo not given)	inactive	–
COc1ccc(CNCC(O)COc2ccc3[nH]c(=O)ccc3c2)cc1OC (stereo not given)	inactive	–
CC1=CC(=C(c2ccc(N)cc2)c2ccc(N)cc2)C=CC1=N	8.91 µM (active)	–
CCCCCCCCCCCC(=O)OCN1C(=O)CCc2ccc(OCCCCN3CCN(c4cccc(Cl)c4Cl)CC3)cc21	inactive	–
CC1=C(C(=O)O)N2C(=O)[C@@H](NC(=O)[C@H](N)C3=CCC=CC3)[C@@H]2SC1	inactive	–
CC1=CCC(C(C)(C)O)CC1 (stereo not given)	inactive	–
CC(C)(C)S(=O)(=O)c1ccc2nccc(Nc3n[nH]c4ccc(F)cc34)c2c1	inactive	–
CN[C@@H]1[C@H](O)[C@H](O[C@@H]2[C@H](O)[C@@H](O[C@H]3O[C@H]([C@@H](C)NC)CC[C@H]3N)[C@@H](N)C[C@H]2N)OC[C@]1(C)O	–	-14.3% [at 11.3 µM] (inactive)
CC(=O)OCC(=O)[C@@]12OC3(CCCC3)O[C@@H]1C[C@H]1[C@@H]3CCC4=CC(=O)C=C[C@]4(C)[C@@]3(F)[C@@H](O)C[C@@]12C	inactive	–
CC(=O)OC[C@H]1O[C@@H]([S-])[C@H](OC(C)=O)[C@@H](OC(C)=O)[C@@H]1OC(C)=O.CC[PH+](CC)CC.[Au]	3.16 µM (active)	–
Cc1ccc(NC(=O)[C@H]2CCCN(C(=O)c3c(C)cccc3F)[C@H]2c2ccc(NC3CCCC3)cc2)cc1C(F)(F)F	inactive	–
CC[C@H]1OC(=O)C[C@@H](OC(C)=O)[C@H](C)[C@@H](O[C@@H]2O[C@H](C)[C@@H](O[C@H]3C[C@@](C)(O)[C@@H](OC(=O)CC(C)C)[C@H](C)O3)[C@H](N(C)C)[C@H]2O)[C@@H](CC=O)C[C@@H](C)C(=O)/C=C/C(C)=C/[C@@H]1CO[C@@H]1O[C@H](C)[C@@H](O)[C@@H](OC)[C@H]1OC	inactive	–
CCCCC(=O)O[C@]1(C(=O)COC(C)=O)CC[C@H]2[C@@H]3CCC4=CC(=O)C=C[C@]4(C)[C@H]3[C@@H](O)C[C@@]21C	inactive	–
C[C@H]1[C@H](O)[C@@H](C)/C=C/C=C/CC/C=C/C=C/C=C/C=C/C(OC2O[C@H](C)[C@@H](O)[C@H](N)[C@@H]2O)CC2O[C@](O)(CC(O)C(O)CCC(O)CC(O)CC(O)CC(=O)O[C@H]1C)CC(O)C2C(=O)O (stereo not given in full)	inactive	–
CC(/C=C/C(=O)NO)=C\[C@@H](C)C(=O)c1ccc(N(C)C)cc1	7.94 µM (active)	–
CNC(C)CC1CCCC1 (stereo not given)	inactive	–
CCN1CCN(Cc2ccc(Nc3ncc(F)c(-c4cc(F)c5nc(C)n(C(C)C)c5c4)n3)nc2)CC1	inactive	–
Cc1ccc(-n2nc(C(C)(C)C)cc2NC(=O)NCc2cc(F)ccc2Oc2ccc3c(cnn3CCO)c2)cc1	inactive	–
N#Cc1ccnc(Nc2cc(C3CCN(C4COC4)CC3)cc(N3CCC(F)(F)C3)n2)c1	8.91 µM (active)	–

— PubChem BioAssay (NCATS)
